The whole screen tested about 5,500 compounds, of which about 2,000 (36%) were called active. Another 18% or so got no clear call; they are omitted. Rule as the data show it: active = normalized growth mostly below about 0.91 (no sharp cut-off); inconclusive = no clear call, values can overlap the other calls; inactive = mostly above about 0.92. The list shows a part of the results.
Assay: chemical genetic growth profiling, strain panel (AID 1159580);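 also: tested at 20 µM; growth read once vehicle control cultures reached saturation at 30 °C; 1 = growth at the plate median or of vehicle wells; lower values mean less growth of the strain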
Settings: growth OD

Measured: normalized growth

NCC(CC(=O)O)c1ccc(Cl)s1 (stereo unspecified)
inactive: S. cerevisiae deletion strains, locus YAL013W, strain DEP1, active compounds read low 0.991 | S. cerevisiae deletion strains, locus YBR021W, strain FUR4, active compounds read low 0.96 | S. cerevisiae deletion strains, locus YBR229C, strain ROT2, active compounds read low 0.99 | S. cerevisiae deletion strains, locus YCL029C, strain bik1, active compounds read low 0.985 | S. cerevisiae deletion strains, locus YDL035C, strain GPR1, active compounds read low 0.994 | S. cerevisiae deletion strains, locus YDL074C, strain BRE1, active compounds read low 1.02 | S. cerevisiae deletion strains, locus YDL101C, strain DUN1, active compounds read low 0.992 | S. cerevisiae deletion strains, locus YDL134C, strain PPH21, active compounds read low 0.982 | S. cerevisiae deletion strains, locus YDL185W, strain tfp1, active compounds read low 0.978 | S. cerevisiae deletion strains, locus YDL192W, strain arf1, active compounds read low 0.987 | S. cerevisiae deletion strains, locus YDR101C, strain arx1, active compounds read low 0.998 | S. cerevisiae deletion strains, locus YDR150W, strain NUM1, active compounds read low 1 | S. cerevisiae deletion strains, locus YDR162C, strain NBP2, active compounds read low 1.03 | S. cerevisiae deletion strains, locus YDR318W, strain mcm21, active compounds read low 0.968 | S. cerevisiae deletion strains, locus YDR388W, active compounds read low 0.99 | S. cerevisiae deletion strains, locus YDR502C, strain sam2, active compounds read low 0.996 | S. cerevisiae deletion strains, locus YEL061C, strain CIN8, active compounds read low 0.994 | S. cerevisiae deletion strains, locus YER110C, active compounds read low 0.979 | S. cerevisiae deletion strains, locus YER155C, strain BEM2, active compounds read low 1 | S. cerevisiae deletion strains, locus YER167W, strain BCK2, active compounds read low 0.973 | S. cerevisiae deletion strains, locus YGL078C, strain dbp3, active compounds read low 0.995 | S. cerevisiae deletion strains, locus YGL086W, strain mad1, active compounds read low 0.958 | S. cerevisiae deletion strains, locus YGL248W, strain PDE1, active compounds read low 0.987 | S. cerevisiae deletion strains, locus YGR078C, strain PAC10, active compounds read low 0.994 | S. cerevisiae deletion strains, locus YGR135W, strain pre9, active compounds read low 0.974 | S. cerevisiae deletion strains, locus YGR229C, strain SMI1, active compounds read low 0.958 | S. cerevisiae deletion strains, locus YGR252W, strain gcn5, active compounds read low 0.926 | S. cerevisiae deletion strains, locus YHR030C, strain SLT2, active compounds read low 0.989 | S. cerevisiae deletion strains, locus YHR079C, strain IRE1 (second series), active compounds read low 0.992 | S. cerevisiae deletion strains, locus YHR094C, strain hxt1, active compounds read low 0.991 | S. cerevisiae deletion strains, locus YHR129C, strain ARP1, active compounds read low 0.99 | S. cerevisiae deletion strains, locus YHR200W, strain rpn10, active compounds read low 0.978 | S. cerevisiae deletion strains, locus YIL066C, strain RNR3, active compounds read low 0.979 | S. cerevisiae deletion strains, locus YIL073C, strain SPO22, active compounds read low 0.959 | S. cerevisiae deletion strains, locus YIL125W, strain kgd1, active compounds read low 1.01 | S. cerevisiae deletion strains, locus YIR030C, strain dcg1, active compounds read low 0.993 | S. cerevisiae deletion strains, locus YJL095W, strain BCK1, active compounds read low 0.991 | S. cerevisiae deletion strains, locus YJL134W, strain LCB3, active compounds read low 0.989 | S. cerevisiae deletion strains, locus YJL168C, strain set2, active compounds read low 0.996 | S. cerevisiae deletion strains, locus YJL187C, strain SWE1 (second series), active compounds read low 0.999 | S. cerevisiae deletion strains, locus YJR043C, strain POL32, active compounds read low 0.964 | S. cerevisiae deletion strains, locus YJR075W, strain HOC1, active compounds read low 1.06 | S. cerevisiae deletion strains, locus YKL009W, strain mrt4, active compounds read low 1 | S. cerevisiae deletion strains, locus YKL068W, active compounds read low 0.989 | S. cerevisiae deletion strains, locus YKL085W, strain MDH1 (second series), active compounds read low 1.02 | S. cerevisiae deletion strains, locus YKL085W, strain MDH1, active compounds read low 1.02 | S. cerevisiae deletion strains, locus YKL190W, strain CNB1, active compounds read low 0.997 | S. cerevisiae deletion strains, locus YKR001C, strain vps1, active compounds read low 0.947 | S. cerevisiae deletion strains, locus YLR039C, strain RIC1, active compounds read low 1.01 | S. cerevisiae deletion strains, locus YLR058C, strain SHM2, active compounds read low 0.985 | S. cerevisiae deletion strains, locus YLR102C, strain apc9, active compounds read low 0.998 | S. cerevisiae deletion strains, locus YLR262C, strain YPT6, active compounds read low 1.03 | S. cerevisiae deletion strains, locus YLR268W, strain sec22, active compounds read low 0.988 | S. cerevisiae deletion strains, locus YLR330W, strain CHS5, active compounds read low 0.993 | S. cerevisiae deletion strains, locus YLR342W, strain FKS1 (second series), active compounds read low 0.978 | S. cerevisiae deletion strains, locus YLR371W, strain rom2, active compounds read low 0.986 | S. cerevisiae deletion strains, locus YLR418C, strain cdc73, active compounds read low 0.914 | S. cerevisiae deletion strains, locus YML016C, strain PPZ1, active compounds read low 0.984 | S. cerevisiae deletion strains, locus YML032C, strain rad52, active compounds read low 0.963 | S. cerevisiae deletion strains, locus YML124C, strain tub3, active compounds read low 0.979 | S. cerevisiae deletion strains, locus YMR078C, strain ctf18, active compounds read low 0.989 | S. cerevisiae deletion strains, locus YMR223W, strain ubp8, active compounds read low 0.958 | S. cerevisiae deletion strains, locus YMR263W, strain SAP30, active compounds read low 1.01 | S. cerevisiae deletion strains, locus YMR307W, strain GAS1, active compounds read low 0.959 | S. cerevisiae deletion strains, locus YNL067W, strain RPL9B, active compounds read low 1.02 | S. cerevisiae deletion strains, locus YNL128W, strain TEP1, active compounds read low 1.02 | S. cerevisiae deletion strains, locus YNL153C, strain GIM3, active compounds read low 1.02 | S. cerevisiae deletion strains, locus YNL233W, strain BNI4, active compounds read low 0.989 | S. cerevisiae deletion strains, locus YNL250W, strain rad50, active compounds read low 0.995 | S. cerevisiae deletion strains, locus YNL271C, strain bni1, active compounds read low 0.988 | S. cerevisiae deletion strains, locus YNL298W, strain CLA4, active compounds read low 0.988 | S. cerevisiae deletion strains, locus YNL307C, strain MCK1, active compounds read low 0.954 | S. cerevisiae deletion strains, locus YNL322C, strain KRE1, active compounds read low 0.999 | S. cerevisiae deletion strains, locus YNR052C, strain pop2, active compounds read low 0.981 | S. cerevisiae deletion strains, locus YOL006C, strain TOP1, active compounds read low 0.973 | S. cerevisiae deletion strains, locus YOL012C, strain htz1 1.87 | S. cerevisiae deletion strains, locus YOL147C, strain pex11, active compounds read low 0.998 | S. cerevisiae deletion strains, locus YOR061W, strain CKA2, active compounds read low 0.997 | S. cerevisiae deletion strains, locus YOR069W, strain VPS5, active compounds read low 0.983 | S. cerevisiae deletion strains, locus YOR136W, strain idh2, active compounds read low 0.981 | S. cerevisiae deletion strains, locus YOR144C, strain elg1, active compounds read low 0.987 | S. cerevisiae deletion strains, locus YOR184W, strain ser1, active compounds read low 0.94 | S. cerevisiae deletion strains, locus YOR316C, strain cot1, active compounds read low 0.992 | S. cerevisiae deletion strains, locus YPL055C, strain LGE1, active compounds read low 1.05 | S. cerevisiae deletion strains, locus YPL241C, strain CIN2, active compounds read low 0.993 | S. cerevisiae deletion strains, locus YPR119W, strain clb2, active compounds read low 0.994 | S. cerevisiae deletion strains, locus YPR141C, strain kar3, active compounds read low 0.982 | S. cerevisiae deletion strains, locus YPR163C, strain tif3, active compounds read low 0.991 | S. cerevisiae deletion strains, locus YPR167C, strain met16, active compounds read low 0.99 | S. cerevisiae deletion strains, strain wtn01, active compounds read low 0.988 | S. cerevisiae strains, strain wild type, active compounds read low 0.979

— PubChem BioAssay AID1159580 (chemical genetic matrix, 2015)
